Most compounds without a hit are left out; they make up all but 27% or so of the library.
CYP2C9 activ: activators of human CYP2C9; P11712; recombinant CYP2C9, luciferin-H conversion, luminescence; active compounds read high; factor 1 = untreated enzyme, 0 = blocked; activation factor at 5 µM; 1.4% of 96,000 active;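 active means activation factor of 2 or more for CYP2C9 at a 5 µM dose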
Target sequence (P11712 whole entry, looked up): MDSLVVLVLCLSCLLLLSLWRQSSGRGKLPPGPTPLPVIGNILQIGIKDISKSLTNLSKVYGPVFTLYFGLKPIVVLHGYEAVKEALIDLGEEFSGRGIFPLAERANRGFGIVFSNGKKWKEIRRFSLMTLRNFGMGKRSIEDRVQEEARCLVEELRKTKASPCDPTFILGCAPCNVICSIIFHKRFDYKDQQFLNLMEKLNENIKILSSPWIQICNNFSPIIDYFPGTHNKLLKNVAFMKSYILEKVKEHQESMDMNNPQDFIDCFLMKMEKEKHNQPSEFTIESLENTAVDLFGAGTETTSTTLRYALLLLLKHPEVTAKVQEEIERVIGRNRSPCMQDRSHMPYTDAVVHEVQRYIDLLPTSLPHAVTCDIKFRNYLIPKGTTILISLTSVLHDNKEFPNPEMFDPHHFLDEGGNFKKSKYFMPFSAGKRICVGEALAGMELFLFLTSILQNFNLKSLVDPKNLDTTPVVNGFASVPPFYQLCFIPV
CYP2C19 inhib: blocks human cytochrome P450 2C19 | P33261 | CYP2C19 Supersomes, luciferin-H EGE luminescence, 30 min | inhibition, % at 5 µM | 21% of 96,000 active;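 active means CYP2C19 inhibition above a set limit at 5 µM in the primary screen, cut at about 50% in these data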
CYP2C9 inhib: blocks human cytochrome P450 2C9. CYP2C9 Supersomes, luciferin-H conversion, luminescence. inhibition, % at 5 µM. 20% of 96,000 active. AID 777;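 active means blocking of liver enzyme CYP2C9 beyond about 50% at 5 µM, limit read from the data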
Cav32 inh: inhibitors of human Cav3.2 T-type calcium channel. O95180. Cav3.2-expressing cells, Fluo-4 calcium fluorescence FDSS; active compounds read low. B-score at 10 µM. 4% of 100,000 active. AID 449739;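 active means single-dose well whose peak fluorescence ratio is a statistical outlier from its plate by either plate-standardised score or position-corrected B-score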
CYP2C19 act: cytochrome P450 2C19 (human) activation; P33261; recombinant CYP2C19, luciferin-H EGE luminescence; active compounds read high; 0 = fully inhibited enzyme, 1 = untreated enzyme; activation factor at 5 µM; 96,000 tested, under 10 active; AID 1025;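 active means activation factor of at least 2 at 5 µM in the primary screen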
Each line names hits and unclear results; the compound was inactive in the other large screens.

Cc1nn(C)c(C)c1S(=O)(=O)N(CC(=O)NCc1cccs1)c1ccc(C(C)C)cc1	none (no result: CYP2C9 activ, CYP2C19 inhib, CYP2C9 inhib, CYP2C19 act)
COc1ccc(N2CC(C(=O)NCc3cccnc3)CC2=O)cc1 (stereo not drawn)	none
CSCC[C@H](NC(=O)NCc1ccc(F)cc1)C(=O)O	none
COc1ccc(C(=O)NC(C)c2nnc(SCC(=O)Nc3nc4ccccc4s3)n2C)cc1 (stereo not drawn)	CYP2C19 inhib 65, CYP2C9 inhib 72
Cc1ccc(S(=O)(=O)CCC(=O)NCc2ccco2)cc1	none
CCOC(=O)c1sc(NS(=O)(=O)c2ccccc2)nc1C	CYP2C9 inhib 81.0
Cc1sc(NC(=O)CSc2nnc(-c3ccc(F)cc3)o2)c(C#N)c1C	CYP2C19 inhib 70, CYP2C9 inhib 72 (no result: Cav32 inh)
CCCCSc1nc(C)c(C(C)=O)cc1C#N	none
Cn1c(=O)c(=O)n(C)c2cc(S(=O)(=O)N3CCN(C4CCCCC4)CC3)ccc21	CYP2C9 activ 2.5
CCC/C=C(\CCC)C(NC(=O)c1ccc(C(=O)OC)cc1)c1ccc(C(=O)OC)cc1 (stereo not drawn)	none (no result: CYP2C9 activ, CYP2C19 inhib, CYP2C9 inhib, CYP2C19 act)
O=C(c1ccco1)N1CCN(Cc2nnnn2CCc2ccccc2)CC1	none
CC(C)C1Cc2[nH]c(=O)c(C(=O)O)cc2CO1 (stereo not drawn)	none
C/C=C(\C)C(=O)OC1c2c(ccc3ccc(=O)oc23)OC(C)(C)C1OC(C)=O (stereo not drawn)	none (no result: CYP2C9 activ, CYP2C19 inhib, CYP2C9 inhib, CYP2C19 act)
CSc1nnc(-c2ccccc2N=Cc2c(C)[nH]n(-c3ccccc3)c2=O)c(=O)[nH]1	none
O=c1c2ccccc2nc(COc2ccccc2)n1/N=C/c1ccco1	CYP2C19 inhib 62, CYP2C9 inhib 79
CCOC(=O)N1CCC(N(CCOC)C(=O)Nc2ccc(Cl)cc2)CC1	none (no result: Cav32 inh)
Cc1ccc(-n2ncc(C#N)c2/N=C/N2CCOCC2)cc1	CYP2C19 inhib 85, CYP2C9 inhib 65
Cc1c(C(=O)O)oc2ccc(S(=O)(=O)NCc3ccccc3)cc12	none
O=C(CN1CCN(Cc2ccccc2)CC1)NC(=O)NCc1ccco1	none
CC(=O)NC1=C(C#N)C(c2ccccc2)c2c(ccc3ccccc23)O1 (stereo not drawn)	CYP2C19 inhib 91, CYP2C9 inhib 95
CC1(C)Cc2c(C#N)c(SCc3ccccc3)nc(N3CCOCC3)c2CO1	CYP2C9 inhib 88
CCCc1nc2ccccc2c(C(=O)OCC(=O)Nc2ccc(S(=O)(=O)N3CCOCC3)cc2)c1CC	CYP2C9 inhib 76
CCN(CC)S(=O)(=O)c1cccc(C(=O)Nc2ccc(C#N)cc2)c1	none
O=C(CSc1nc2ccccc2n1CC(=O)NCc1ccccc1)NCc1ccco1	CYP2C19 inhib 79.1, CYP2C9 inhib 81.8
Cc1ccc(-c2csc(N(C)C(=O)c3c(C)nn(-c4ccccc4)c3Cl)n2)cc1	CYP2C9 inhib 73.8
COC(=O)C1C(=O)c2c([nH]c(C(=O)OC3CCCCC3)c2C)CC1C (stereo not drawn)	none
Cc1ccc2ccc(S(=O)(=O)n3nc(C)cc3C)cc2c1	CYP2C19 inhib 61
COc1ccccc1-c1noc(-c2ccccc2C(=O)N2CCOCC2)n1	none
CCc1cc2cc(C(=O)N3CCN(Cc4ccccc4)CC3)sc2s1	Cav32 inh -4.77
COc1cc(S(=O)(=O)N2CCOCC2)ccc1NC(=O)COC(=O)c1ccccn1	none
CCC1CCC/C1=N\NC(=O)c1cc(C)[nH]n1 (stereo not drawn)	none
O=C(NCc1ccc(Cl)c(Cl)c1)c1ccco1	none (no result: CYP2C9 activ, CYP2C19 inhib, CYP2C9 inhib, CYP2C19 act)
Fc1ccc(COc2ccc(/C=N/n3cnnc3)cc2)cc1	CYP2C19 inhib 92, CYP2C9 inhib 92
Cc1ccsc1C1Nc2ccc3ncccc3c2C2=C1C(=O)CC(C)(C)C2 (stereo not drawn)	CYP2C19 inhib 98, CYP2C9 inhib 80, Cav32 inh -3.9
COC(=O)CN1C2(C#N)CCCCC2CC2CCCCC21C#N (stereo not drawn)	none
CCCCn1c(SCC(=O)c2ccc3c(c2)OCCO3)nnc1-c1ccco1	CYP2C9 inhib 56
CN1CCN(CCCNC(=O)CCCOc2cc(=O)n(C)c3ccccc23)CC1	none
NS(=O)(=O)c1ccc(CCNC(=O)COC(=O)C2CCCN2C(=O)c2cccs2)cc1 (stereo not drawn)	CYP2C19 inhib 75
O=C(/C=C/c1ccc2c(c1)OCO2)NCCSCc1ccc(Cl)cc1Cl	CYP2C9 inhib 73, Cav32 inh -6.3
COc1ccc(Br)cc1S(=O)(=O)N1CCCC1	none (no result: CYP2C9 activ, CYP2C19 inhib, CYP2C9 inhib, CYP2C19 act)
C/C(=N\NC(=S)NC(C)C)c1ccc(-n2ccnc2)cc1	CYP2C19 inhib 90, CYP2C9 inhib 99
CCn1c(SCC(=O)NNC(=O)c2ccccc2)nnc1-c1ccncc1	none
c1ccc(-c2ccc(OCCCn3cncn3)cc2)cc1	CYP2C19 inhib 70.1, CYP2C9 inhib 71.4
CCOC(=O)c1sc(C)c2c1NC(C)(c1ccccc1)NC2=O (stereo not drawn)	CYP2C9 inhib 68
Cc1ccc2nc(Nc3nc(CSc4nnnn4-c4ccccc4)cc(=O)[nH]3)nc(C)c2c1	CYP2C19 inhib 67, CYP2C9 inhib 80
CCN(CC)S(=O)(=O)c1csc(C(=O)NCc2ccccc2)c1	none
CN1CCN(C(=S)c2ccc(OCC(=O)Nc3cccc(C(F)(F)F)c3)cc2)CC1	none (no result: CYP2C9 activ, CYP2C19 inhib, CYP2C9 inhib, CYP2C19 act)
CS(=O)(=O)N1CCN(C(=O)C(Sc2ccccc2)c2ccccc2)CC1 (stereo not drawn)	CYP2C19 inhib 71
C=CCn1c(SCCC#N)nnc1-c1ccncc1	CYP2C19 inhib 55.3
CCC(C)(C)n1nnnc1CN(Cc1ccco1)Cc1cc2cc3c(cc2[nH]c1=O)OCO3	none
C#CCONC(=O)c1cc(OCC(F)(F)F)ccc1OCC(F)(F)F	CYP2C19 inhib 61
N#Cc1c(-c2ccccc2)ccnc1Oc1ccccc1	CYP2C19 inhib 53
CN(C)/C=N/C(=S)Nc1ccc(Br)cc1F	CYP2C19 inhib 59
COc1cccc(C2(O)CCN(C(=O)Cc3cccnc3)CC2)c1	CYP2C19 inhib 73.1
CCOC(=O)C1CCN(C(C)=C2C(=O)c3ccccc3C2=O)CC1	none
Cc1ccccc1N1CCN(C(=O)c2ccccc2NC(=O)C2CC=CCC2C(=O)O)CC1 (stereo not drawn)	none
O=C(CCCCn1c(=O)c2ccccc2n(CC(=O)NC2CCCC2)c1=O)NCc1ccco1	CYP2C9 inhib 62
O=C(CSc1nnc(NC(=O)c2ccco2)s1)NC1CCCCC1	none
Cc1ccc(CNC(=O)C2CCN(S(=O)(=O)c3cccs3)CC2)o1	none (no result: CYP2C9 activ, CYP2C19 inhib, CYP2C9 inhib, CYP2C19 act)
CC(=O)c1c(COC(=O)c2ccncc2)nc2ccccc2[n+]1[O-]	CYP2C19 inhib 92
COC(=O)c1[nH]c2ccc(Cl)cc2c1NC(=O)C1CC1	none (no result: Cav32 inh)
